Screening results deposited in PubChem by National Center for Advancing Translational Sciences (NCATS).
mIDH1 inhibitor: human IDH1 R132H inhibition; O75874; IDH1-R132H enzyme, NADPH consumption, diaphorase/resazurin fluorescence; Potency, µM (highest dose often 76.6 µM), for inactives: top-dose activity change, negative = inhibition, actives largely listed as inhibitors; 390,000 compounds, 0.093% hits; AID 602179; also: % is scaled to controls: 0 for no effect and ±100 for the full control effect; nearly all actives have a fitted effect of over 65% in size
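IDH1-R132H (0.5 ug/mL dispensed) in pH 7.5 Tris buffer was preincubated 30 min with compound, then given a substrate mix of 0.016 mM NADPH and 2 mM alpha-KG for 80 min at room temperature; remaining NADPH was read by diaphorase/resazurin fluorescence.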
GLP-1R inv ag: GLP-1 receptor (human) inverse agonism. HEK293 GLP-1R CRE-luciferase, luminescence, 24 h; GLP-1R form is constitutively active. 410,000 compounds, 1.6% hits. Potency, µM (titrated, usually from 38.3 µM), without a hit: top-dose activity change, negative = inhibition, usual class: inhibitors. AID 624417; also: % is scaled to controls: 0 for no effect and ±100 for the full control effect; nearly all actives have a fitted effect of over 55% in size
Target sequence (P43220 whole entry, looked up): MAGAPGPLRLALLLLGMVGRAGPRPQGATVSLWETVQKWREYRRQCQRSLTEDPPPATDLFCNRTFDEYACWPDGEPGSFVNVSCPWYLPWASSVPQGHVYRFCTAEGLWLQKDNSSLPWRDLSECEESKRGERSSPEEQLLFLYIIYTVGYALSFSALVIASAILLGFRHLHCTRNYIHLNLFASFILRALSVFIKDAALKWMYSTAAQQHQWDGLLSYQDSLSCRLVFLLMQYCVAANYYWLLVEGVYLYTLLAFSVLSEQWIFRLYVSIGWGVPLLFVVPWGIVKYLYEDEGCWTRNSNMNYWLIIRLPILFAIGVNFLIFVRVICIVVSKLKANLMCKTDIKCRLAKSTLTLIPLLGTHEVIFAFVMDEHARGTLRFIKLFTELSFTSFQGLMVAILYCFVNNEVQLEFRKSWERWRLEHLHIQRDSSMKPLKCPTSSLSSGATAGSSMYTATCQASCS
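HEK293 cells stably co-expressing constitutively active GLP-1R and a cAMP-responsive luciferase reporter were seeded in DMEM with 10% Nu serum, given compounds after 12 h, and incubated 24 h at 37 deg C. Luminescence was then read.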
GLP1R ag: agonists of human GLP-1 receptor; 380,000 compounds, 0.007% hits; P43220; Potency, µM (titrated, usually from 45.6 µM), without a hit: top-dose activation, usual class: activators; HEK293 GLP-1R CRE-luciferase, luminescence, 4-6 h; cells express a hypersensitive GLP-1R form; also: % of control where 0% means no effect
GLP1R cytotox: cytotoxicity in counter-screen for GLP-1R inverse agonists; AID 624418; Potency, µM (doses to about 38.3 µM), inactives show at the highest dose activity change, negative = inhibition, actives largely listed as inhibitors; 410,000 compounds, 0.13% hits; HEK293 cAMP-luciferase reporter cells, luminescence, 24 h;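 also: loss of luciferase light is scored as toxicity; % is scaled to controls: 0 for no effect and ±100 for the full control effect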
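Compound-treated cells are incubated 24 hr at 37 deg C under 5% CO2 after a 12 hour attachment period, then luciferase detection reagent is added and luminescence is measured following 12 min at room temperature; lowered signal indicates toxicity.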
TrxR1 substrate: rat thioredoxin reductase 1 substrate activity | O89049 | Potency, µM (series often up to 114 µM), for the others: at the top dose activity change, negative = substrate turnover | purified TrxR1 substrate turnover, NADPH consumption readout | 390,000 compounds, 0.01% hits | AID 588456; also: % is scaled to controls: 0 for no effect and ±100 for the full control effect; nearly all actives have a fitted effect of over 50% in size
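Rat TrxR1, dispensed at 90 nM, was prereduced with 400 uM NADPH (final) for 5 min at ~22 deg C, then incubated with compound 15 min before 400 uM selenite. A first-read NADPH fluorescence drop versus no-compound background flagged substrates.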
rTrxR1 inhibitor: blocks rat thioredoxin reductase 1; O89049; AID 588453; Potency, µM (highest dose often 114 µM), for the others: top-dose activity change, negative = inhibition, hits mostly inhibitors; recombinant rTrxR1, NADPH fluorescence consumption, selenite substrate; 390,000 compounds, 1% hits; also: % is scaled to controls: 0 for no effect and ±100 for the full control effect; nearly all actives have a fitted effect of over 65% in size
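Rat TrxR1 (90 nM in the dispensed reagent) was pre-reduced with 400 uM NADPH for 5 min at room temperature, then incubated with compound for 15 min. After 400 uM selenite was added, NADPH fluorescence (Ex 340/Em 450 nm) was followed for 8 min.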
An asterisk follows results filed as active; i = inactive; ? = inconclusive; nt = no result shown; [ ] = dose if it differs, or a comment. This is a sample that favours compounds with a hit; in the whole collection about 2.7% have one here. Calls follow the shape of the dose curve; as a rule, active = well fitted curve in the direction sought with a large enough effect; inconclusive = small, poorly fitted or top-dose-only effect, or another doubt; inactive = no such curve, though single readings can be large; an effect the other way counts as inactive or inconclusive. Potency is read from the fitted curve at half-maximal effect.

SMILES | mIDH1 inhibitor | GLP-1R inv ag | GLP1R ag | GLP1R cytotox | TrxR1 substrate | rTrxR1 inhibitor
O=C(CN(C(=O)c1csnn1)c1cccc(Cl)c1)NC1CCCCC1 | 1% | 6% | 6% | 0% | -5% | 21%[57.1 µM]
COc1cc(C2c3c(n[nH]c3C)C(=O)N2c2ccc(Br)cc2)ccc1O (stereo unspecified) | 0% | 7% | 0% | -7% | 4% | 7.9µM*
c1ccc(OCCCCN2CCCCC2)cc1 | 2% | 33% | -2% | 13% | 4%[57.1 µM] | 9%[57.1 µM]
CCCCOC1CC(c2ccc(OCc3ccc(OC)cc3)c(OC)c2)N(C)O1 (stereo unspecified) | 7% | 10µM* | 11% | -17% | -5%[57.1 µM] | 5%[57.1 µM]
CC(C)CC(=O)NCc1nc2cccnc2n1Cc1ccccc1 | 6% | 7% | nt | 3% | 9%[57.1 µM] | 29%[57.1 µM]
COc1ccc2c(c1OC)C(=O)N1c3ccccc3C(=O)N(Cc3ccco3)C21 (stereo unspecified) | nt | nt | nt | nt | 1% | 40µM*
C[n+]1c(/C=C/c2ccnc3ccccc23)cc(/C=C/c2ccnc3ccccc23)c2ccccc21 | nt | nt | nt | nt | -12% | ?
Cc1c(CC(=O)N2CCN(C(=O)C3COc4ccccc4O3)CC2)c(=O)oc2cc(O)c(Cl)cc12 (stereo unspecified) | -3% | -29% | 0% | 442% | 939% | 32µM*
O=C1NC(=S)S/C1=C\C=C\c1ccc([N+](=O)[O-])o1 | 8% | ? | -1% | ? | -23% | 10µM*
CC(=O)C1=C(O)C(=O)N(CCN2CCOCC2)C1c1ccccc1 (stereo unspecified) | 4% | 0% | 1% | 21% | -3% | 50µM*
O=C(N/N=C/C=C/c1ccccc1)C(O)c1ccccc1 (stereo unspecified) | 5% | 0% | -6% | -1% | -8% | 10%
NCCNC[C@@H]1COC2(CCCCCCCCCCC2)O1 | 1% | 5µM* | 17% | -29% | 9% | 31%
COc1cccc(OCc2nc3ccccc3n2CCOc2ccc(C)cc2)c1 | -9% | ? | nt | -6% | 3% | 20%
O=C(CS(=O)(=O)c1ccccc1)c1cc2cc(F)ccc2oc1=O | 18% | -20% | 0% | 6% | 3% | 7%
CCN(CC)C(=O)N1c2ccccc2C=Cc2ccccc21 | 0% | 5.6µM* | 1% | -6% | 1% | -2%
O=C(NCC(c1ccc(F)cc1)N1CCOCC1)c1ccc(OCc2ccccc2)cc1 (stereo unspecified) | 5% | 10µM* | 2% | -13% | -1% | -6%
CC1CCC(NC(=O)C2(C)Cc3ccccc3C(=O)N2Cc2ccc(Cl)cc2)CC1 (stereo unspecified) | nt | -8% | nt | 1% | 4% | 19%
Fc1ccc(F)c(Nc2c3c(nc4ccc(Cl)cc24)CCC3)c1 | ? | ? | -3% | -8% | -14% | -18%
Cc1ccc(-c2nc3cnccn3c2Nc2ccc(C(C)C)cc2)o1 | nt | nt | nt | nt | 5% | 13µM*
O=C(/C=C/c1ccco1)N(Cc1cccc(Br)c1)C1CCS(=O)(=O)C1 (stereo unspecified) | 10% | -24% | 10% | -1% | 9%[57.1 µM] | 10µM*
COc1ccc(C(=O)CSc2nnc(-c3cccnc3)n2Cc2ccco2)cc1 | 9% | 22% | 6% | -21% | -9% | 50µM*
O=C(Nc1cccc(Cl)c1)N1CCN2C(=O)c3ccccc3C12c1ccccc1 (stereo unspecified) | -7% | 8.9µM* | -17% | ? | 6%[57.1 µM] | 25%[57.1 µM]
O=C(C1=C(O)C(=O)N(CCN2CCOCC2)C1c1cccc(F)c1)c1cc2ccccc2o1 (stereo unspecified) | -7% | 3% | -4% | -3% | -12% | ?
Cc1cnc(NC(=O)/C=C/c2ccc(Br)o2)s1 | 3% | 27% | -4% | 3% | 8% | -9%
C#CCN1C(=O)C(O)(CC(=O)/C=C/C=C/c2ccccc2)c2ccccc21 (stereo unspecified) | 9% | ? | 1% | -24% | -6% | 28µM*
SMILES | mIDH1 inhibitor | GLP-1R inv ag | GLP1R ag | GLP1R cytotox | TrxR1 substrate | rTrxR1 inhibitor
O=C(c1ccco1)N(Cc1cc2ccccc2[nH]c1=O)CC1CCCO1 (stereo unspecified) | -1% | 11% | -7% | -5% | 6%[57.1 µM] | -7%
CCOC(=O)c1cnc2ccc(C)cc2c1Nc1ccc(OCc2ccccc2Cl)cc1 | -8% | 11µM* | nt | 0% | 1% | 9%
CCN(CC)CCCN=Cc1c(O)n(-c2c(C)cccc2C)c(=O)c2ccccc12 | 5% | ? | -3% | 1% | -3% | -7%
COc1ccc(/C=C/C(=O)Nc2ccc3nc4c(c(Nc5ccccc5OC)c3c2)CCCC4)cc1 | -30% | 8.9µM* | nt | ? | -10% | 1%
Cn1ccsc1=NC(=O)c1ccc(S(C)(=O)=O)c([N+](=O)[O-])c1 | 0% | ? | -3% | ? | -13% | 56µM*
COc1ccc(-c2nsc3c(N4CCCCC4C)ncnc23)cc1 (stereo unspecified) | 16% | 0.28µM* | -12% | 39% | 3%[57.1 µM] | 7%[57.1 µM]
O=C(NCC1(c2ccccc2)CCCC1)c1ccccc1 | 11% | ? | 16% | 0% | 0% | 10%
CCCc1cc(=O)oc2c(CN(CC)CC)c(O)c(Cl)cc12 | -2% | -16% | 6% | 236% | 953% | 18µM*
CCCSCCCNC(=O)C1CCN(C(=O)c2cnn(-c3ccccc3)c2-n2cccc2)CC1 | 0% | -12% | nt | 6% | -4% | 2%
O=C(NCc1ccccc1)C(c1ccccc1)N(Cc1ccc2c(c1)OCO2)C(=O)Cc1cccs1 (stereo unspecified) | 5% | 7.9µM* | -6% | -26% | 13%[57.1 µM] | 36%[57.1 µM]
Cc1cc2ccccn2c1C(=O)c1ccc([N+](=O)[O-])o1 | 1% | 6%[0.307 µM] | 12% | 6%[0.307 µM] | 7%[57.1 µM] | 11µM*
CN(C)CC/C=C1\c2ccccc2Sc2cc(F)c(Cl)cc21 | 4% | 7.9µM* | 0% | ? | 3%[57.1 µM] | 2%[57.1 µM]
O=C(CSc1ccc(-c2ccco2)nn1)Nc1ccc(F)cc1F | 10% | -1% | -1% | -5% | -4% | 25µM*
Cc1c(C#N)c(=O)c(-[n+]2ccccc2)c([S-])n1-c1ccc(Cl)cc1 | 0% | 12% | -2% | 5% | 3% | 50µM*
c1ccc(CN=C2NN=C(c3cc4ccccc4o3)CS2)cc1 | 4% | 22% | -1% | -2% | 1% | 8%
CCCOc1ccc(OC(=O)c2cn(-c3ccc(OC)cc3)c(=O)c3ccccc23)cc1 | -17% | -23% | nt | 2% | -4%[57.1 µM] | 16%[57.1 µM]
